Our source for the outcome, inhibition and AC50 values is PubChem BioAssay.

Records with an inconclusive call do not appear. Active and inactive are the calls of the source. Unless noted, no stated cut-off is given here; in the data, active means inhibition above about 80%; inactive means the rest.

Assay [1] can be described thus: growth inhibition of DIPG glioma cells, dose response, cell-based, JHH-DIPG-1, MIPE4.0, CellTiter-Glo, qHTS (AID 1347062; cut-off not given, nearly all actives have AC50 up to about 27 µM;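 on AC50: cells exposed to compound for two days before readout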). Conditions: JHH-DIPG-1 viability, CellTiter-Glo ATP luminescence. Background: In ATP-based viability assays light output follows the ATP content of the culture.
Assay [2] is described as follows: growth inhibition of DIPG glioma cells, dose response, cell-based, SU-DIPG-IV, MIPE4.0, CellTiter-Glo, qHTS (AID 1347063; cut-off not given, nearly all actives have AC50 up to about 30 µM;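 further: compound exposure lasted 48 hours before the viability readout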). To be noted: SU-DIPG-IV viability, CellTiter-Glo ATP luminescence.
The nature of assay [3]: SU-DIPG-VI glioma cell viability, MIPE4.0 library, CellTiter-Glo luminescence, qHTS (AID 1347066; cut-off not given, nearly all actives have AC50 up to about 30 µM;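 further: cells exposed to compound for 48 hours before readout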). Conditions: CellTiter-Glo ATP luminescence.
The nature of assay [4]: LFS_MB_P medulloblastoma growth inhibition, cell-based, chromothripsis tumors, cisplatin or BGB combos (AID 1671449).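 Further: cells exposed for 96 hours; 0% = vehicle DMSO and 100% = killing by high DMSO.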 Conditions: LFS_MB_P medulloblastoma cells.
Assay [5] can be described thus: HDN33 neuroblastoma growth inhibition, cell-based, chromothripsis tumors, cisplatin or BGB combos (AID 1671450).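 Further: cells exposed to compound for four days; 0% = vehicle DMSO and 100% = cell killing by high DMSO.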 To be noted: HDN33 neuroblastoma cells, stronger effect = higher value.
A short description of assay [6]: ICB984 medulloblastoma cell growth inhibition, synergistic combos for chromothripsis tumors, cisplatin or BGB combos (AID 1671451; call rule not given here;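 further: cells exposed for 96 hours before readout; 0% = vehicle DMSO and 100% = killing by high DMSO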). To be noted: ICB984 medulloblastoma cells, drug combinations, stronger effect = higher value.
A short description of assay [7]: LFS_MB_1R medulloblastoma cell growth inhibition, synergistic combos for chromothripsis tumors, cisplatin or BGB combos (AID 1671452).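 Further: cells exposed for 96 hours before readout.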 Conditions: LFS_MB_1R medulloblastoma cells, stronger effect = higher value.
Assay [8] in a line: HTB85 osteosarcoma cell growth inhibition, synergistic combos for chromothripsis tumors, BGB or cisplatin IC20 combos (AID 1671453).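 Further: cells exposed for 96 hours before readout; 0% = vehicle DMSO and 100% = high DMSO killing control.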 To be noted: HTB85 osteosarcoma cells, drug combinations, stronger effect = higher value.
The nature of assay [9]: CRL2098 osteosarcoma cell growth inhibition, synergistic combos for chromothripsis tumors, BGB or cisplatin IC20 combos (AID 1671454).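 Further: cells exposed for 96 h before readout; 0% = vehicle DMSO and 100% = killing by high DMSO.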 To be noted: CRL2098 osteosarcoma cells, drug combinations, stronger effect = higher value.
The nature of assay [10]: HD-MB03 medulloblastoma cell growth inhibition, synergistic combos for chromothripsis tumors, BGB or cisplatin IC20 combos (AID 1671455; in the data active means inhibition above about 83%;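 further: 0% = vehicle DMSO and 100% = high DMSO as cytotoxic control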). Conditions: HD-MB03 medulloblastoma cells, stronger effect = higher value.
Assay [11] is described as follows: UWB1.289 ovarian carcinoma cell growth inhibition, synergistic combos for chromothripsis tumors, BGB or cisplatin combos (AID 1671456).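 Further: cells exposed to compound for four days; 0% = vehicle DMSO and 100% = killing by high DMSO.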 Conditions: UWB1.289 ovarian carcinoma cells, stronger effect = higher value.
Assay [12] in a line: LFS_MB_2R medulloblastoma cell growth inhibition, synergistic combos for chromothripsis tumors, cisplatin combos (AID 1671457).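 Further: cells exposed to compound for four days before readout.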 To be noted: LFS_MB_2R medulloblastoma cells, stronger effect = higher value.
The nature of assay [13]: MDA-MB-436 breast carcinoma cell growth inhibition, synergistic combos for chromothripsis tumors, BGB or cisplatin combos (AID 1671458; call rule not given here;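 further: cells exposed for 96 hours; 0% = vehicle DMSO and 100% = killing by high DMSO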). Conditions: MDA-MB-436 breast carcinoma growth inhibition, drug combinations, stronger effect = higher value.
Assay [14] is described as follows: UWB1.289_BRCA1 ovarian cancer growth, cell-based, BGB or cisplatin combinations (AID 1671459). Conditions: UWB1.289 BRCA1 ovarian carcinoma, drug combinations, stronger effect = higher value.
A short description of assay [15]: human astrocyte viability loss, single and combined drugs, cytotoxicity control for chromothriptic childhood tumor combination screen, cell-based, BGB or cisplatin IC20 combos (AID 1671460).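 Further: cells exposed to compounds for 96 hours before viability readout; 0% = vehicle and 100% = killing control.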 To be noted: Human astrocytes, drug combinations, stronger effect = higher value.
A short description of assay [16]: growth inhibition of BT084 medulloblastoma cells, cell-based, ICGC_MB145, cisplatin and BGB IC40 combos (AID 1671461).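 Further: cells exposed to drugs for 96 hours; 0% = vehicle DMSO and 100% = high DMSO full killing control.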 To be noted: drug combinations, stronger effect = higher value.
Assay [17] can be described thus: growth inhibition of RCMB18 medulloblastoma cells, cell-based, cisplatin and BGB IC40 combos (AID 1671462).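 Further: cells exposed to compound for four days.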 To be noted: stronger effect = higher value.
The nature of assay [18]: growth inhibition of CRL1545 osteosarcoma cells, cell-based, cisplatin and BGB IC20 combos (AID 1671464).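 Further: cells exposed to compound for 96 hours before readout; 0% = vehicle DMSO and 100% = high DMSO killing control.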 Conditions: stronger effect = higher value.
Assay [19] in a line: growth inhibition of DIPG glioma cells, dose response, cell-based, SU-DIPG-XIII, MIPE5.0, CellTiter-Glo, qHTS (AID 1347064; cut-off not given, nearly all actives have AC50 up to about 23 µM;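 on AC50: cells exposed to compound for 48 hours before the viability read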). Conditions: SU-DIPG-XIII viability, CellTiter-Glo ATP luminescence.
Assay [20] is described as follows: viability loss in pontine glioma line – cell-based, SU-DIPG-XXV, MIPE5.0, CellTiter-Glo, qHTS, dose response (AID 1347065; cut-off not given, nearly all actives have AC50 up to about 26 µM;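 further: cells exposed to compound for 48 hours before ATP readout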). To be noted: CellTiter-Glo ATP luminescence.
A short description of assay [21]: JHH-DIPG-1 glioma cell viability, MIPE5.0 library, CellTiter-Glo luminescence, qHTS (AID 1347067; cut-off not given, nearly all actives have AC50 up to about 26 µM;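 further: cells exposed to compound for 48 hours before readout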). To be noted: JHH-DIPG-1 glioma viability, CellTiter-Glo ATP luminescence.
Assay [22] in a line: SU-DIPG-XXV glioma cell viability, MIPE5.0 library, qHTS (AID 1347068; cut-off not given, nearly all actives have IC50 up to about 30 µM). For orientation: qHTS replaces the single test concentration by a dilution series.
[23] abbreviates: measured here: combination with BGB IC40, at 0.05 µM.
[24] abbreviates: measured here: with BGB IC20 combination, at 0.5 µM.
Setting [25] is: measured here: with cisplatin IC20 combination, at 0.5 µM.
Setting [26] is: measured here: combination with cisplatin, at 0.5 µM.
The mark [27] stands for this setting: measured here: combination with cisplatin, at 5 µM.

Broadly, the inhibition is the drop in the measured response relative to a control, in per cent. Usually AC50 stands for the concentration at which the activity in the assay is half-maximal.

In the case of `Cc1cn([C@@H]2O[C@H](CO)[C@@H](O)[C@@H]2F)c(=O)[nH]c1=O`, the compound was classed as inactive in assay [1], in assay [2] and in assay [3]. In addition, the inhibition was -22.2% (inactive) in [4] (at 0.5 µM, stronger effect = higher value); -21.4% in assay [4] (measured here: combination with BGB IC20, at 0.005 µM); 24.6% in assay [4] (measured here: combination with BGB IC40, at 0.005 µM); -36.4% in assay [4] (setting [23]); -29.1% in assay [4] (measured here: combination with cisplatin, at 0.5 µM, stronger effect = higher value); -25.8% in assay [4] (measured here: combination with cisplatin, at 5 µM, stronger effect = higher value). Further, the inhibition in [5] (BGB combo, at 5 µM) was -42.9%; in [5] (at 0.5 µM), 15.9% (inactive); in [5] (cisplatin combo, at 5 µM), -14%; in assay [5] (setting [24]), 25%; in [5] (setting [25]), 22.2%; in [5] (single agent, at 5 µM), -22.6%. Further, the inhibition in assay [6] (BGB IC20 combo, at 0.005 µM) was -11.3%; in assay [6] (BGB IC40 combo, at 0.005 µM), -20.8%; in assay [6] (BGB IC40 combo, at 0.05 µM), -28.4%; in assay [6] (at 0.5 µM), -27.1% (inactive); in assay [6] (cisplatin combo, at 0.05 µM), -35%; in [6] (cisplatin combo, at 0.5 µM), -33.8%. For the same compound, the inhibition is -27.5% in [6] (cisplatin combo, at 5 µM); -20.1% in [6] (measured here: 5 uM single agent, at 5 µM); -24% (inactive) in assay [7] (at 0.5 µM); -37.2% in [7] (setting [23]); -20.9% in assay [7] (setting [26]); -19% in [7] (setting [27]). For the same compound, the inhibition in assay [8] (at 0.5 µM) is 7.88% (inactive); in [8] (measured here: with BGB IC20, at 0.5 µM), 40.2%; in assay [8] (measured here: with BGB IC20, at 5 µM), -1.08%; in assay [8] (measured here: with cisplatin IC20, at 0.5 µM), -7.9%; in assay [8] (measured here: with cisplatin IC20, at 5 µM) it was -2.9%; in [8] (single agent, at 5 µM), 6.67%. The inhibition in assay [9] (at 0.5 µM) is -20.9% (inactive); in assay [9] (measured here: combination with BGB at IC20, at 0.5 µM), -6.05%; in [9] (measured here: combination with cisplatin at IC20, at 0.5 µM) it was -15.6%; in [10] (at 0.5 µM), -11.4% (inactive); in assay [10] (measured here: combo with BGB at IC20, at 0.5 µM), -16%; in [10] (measured here: combo with cisplatin at IC20, at 0.5 µM), -8.28%. Moreover, the inhibition in assay [11] (at 0.5 µM) was -3.54% (inactive); in [11] (measured here: inhibition with BGB combination, at 0.05 µM) it was -7.92%; in assay [11] (measured here: inhibition with cisplatin combination, at 0.05 µM), 2.99%; in [12] (at 0.5 µM), -27.6% (inactive); in assay [12] (setting [26]) it was -30.2%; in assay [12] (setting [27]), -44.4%. For the same compound, the inhibition in assay [13] (at 0.5 µM) was -24.5% (inactive); in assay [13] (measured here: BGB combination, at 0.5 µM), -21.7%; in [13] (measured here: BGB combination, at 5 µM), -19.5%; in assay [13] (measured here: cisplatin combination, at 0.5 µM) it was -37.4%; in assay [13] (measured here: cisplatin combination, at 5 µM), -37%; in [14] (BGB combination, concentration series, at 5 µM), -5.53%. For the same compound, the inhibition in [14] (at 0.5 µM) is -5.97% (inactive); in [14] (cisplatin combination, concentration series, at 5 µM), 11.6%; in assay [15] (at 0.5 µM), 10.9% (inactive); in [15] (measured here: combo with BGB IC20, at 0.5 µM) it was 14.5%; in assay [15] (measured here: combo with cisplatin IC20, at 0.5 µM) it was 15.4%; in assay [16] (at 0.5 µM), -12.8% (inactive). Further, the inhibition is 3.7% in assay [16] (cisplatin combination, at 0.5 µM); -127% in [16] (cisplatin combination, at 5 µM); -18.9% in assay [16] (measured here: BGB IC40 combination 0.05 uM, at 0.05 µM); -21.7% in assay [16] (single agent, at 5 µM); -23.1% (inactive) in assay [17] (at 0.5 µM); -15.5% in assay [17] (cisplatin combo, at 5 µM). Also, the inhibition in assay [17] (measured here: BGB IC40 combination, at 0.05 µM) is -13.9%; in assay [17] (setting [26]) it was -19%; in assay [17] (single agent, at 5 µM), -12.7%; in assay [18] (at 0.5 µM), 12.7% (inactive); in [18] (setting [24]) it was 6.33%; in assay [18] (setting [25]), 14.6%. Besides, the inhibition was -20.4% in [18] (single agent, at 0.05 µM) and 5.83% in assay [18] (single agent, at 5 µM).

As for `CC(C)(C)NC(=O)Nc1cccc(Nc2ncc(F)c(NC(C)(C)CO)n2)c1`, the outcome in assay [1], in assay [19] and in [3] was inactive. In addition, the concentration at half-maximal activity (AC50) in assay [20] was 4.68 µM (active).

Regarding `O=c1[nH]nc(OCCCc2ccc(Cl)cc2)c(NCc2cccnc2)c1Br`, the half-maximal activity concentration (AC50) is 23.5 µM (active) in assay [1], 18.7 µM (active) in assay [2] and 18.7 µM (active) in [3].

`c1ccc(CNc2nc(N3CCOc4ccccc43)nc3c2CCCC3)cc1`: the result in assay [1] was inactive. The AC50 in assay [19] is 16.6 µM (active).

On to `CC(=O)NCCC(=O)N[C@@H](CCC(N)=O)C(=O)N[C@@H](CO)C(=O)N[C@@H](CCC(N)=O)C(=O)N[C@@H](CCC(N)=O)C(=O)N[C@H](C(=O)N[C@@H](Cc1ccccc1)C(=O)N[C@]1(C)CCCCCC/C=C\CCC[C@@](C)(C(=O)N[C@@H](CCC(N)=O)C(=O)N[C@@H](CC(N)=O)C(N)=O)NC(=O)[C@H](CC(C)C)NC(=O)[C@H](CC(C)C)NC(=O)[C@@H](CCCNC(=N)N)NC(=O)[C@H](Cc2c[nH]c3ccccc23)NC(=O)[C@H](CC(C)C)NC(=O)[C@H](CC(N)=O)NC1=O)[C@H](C)O`, for which the compound was classed as inactive in assay [1], in assay [20], in assay [21] and in [22].

Take `COc1cc(OC)cc(-c2ccc3ncc4ccc(=O)n(-c5ccc(N6CCNCC6)c(C(F)(F)F)c5)c4c3c2)c1`: the AC50 in [1] was 16.6 µM (active); in [2], 2.64 µM (active); in [3] it was 13.2 µM (active).
